Data: PubChem BioAssay (NCI)
About 79,000 compounds went through this panel and 15% of them were active in at least one assay; those are over-represented in the sample as a whole. Active and inactive are the calls of the source. Cut-off read from the data, not from the text of the source: active = growth inhibition above about 70%; inactive = the rest.

Assay: NCI Yeast Anticancer Drug Screen. Data for the rad18 strain (AID 177)
Settings: S. cerevisiae rad18 mutant growth inhibition, active compounds read high
Protocol: Growth inhibition of yeast strains with defined genetic alterations is measured as a screen for potential anti-cancer activity. Selected strains with alterations in DNA damage repair or cell cycle control were exposed to compounds and growth inhibition was measured relative to vehicle treated controls. The strain used in this assay is rad18

Measured: growth inhibition

CCOC(=O)C#Cc1ccc([N+](=O)[O-])cc1
inactive: at 1.2 µM -1% | at 3.7 µM -2% | at 11.0 µM 0% | at 33.0 µM 15% | at 100.0 µM 64%

CCOC(=O)c1[nH]n(-c2ccccc2)c(=O)c1C=NC(=S)C(N)=S
inactive: at 1.2 µM 0% | at 3.7 µM -4% | at 11.0 µM 2% | at 33.0 µM 67%
active: at 100.0 µM 97%

O=C(/C=C\c1cccc(C(F)(F)F)c1)c1ccccc1
inactive: at 1.2 µM 0% | at 3.7 µM 1% | at 11.0 µM 7% | at 33.0 µM 22% | at 100.0 µM 57%

CC1OC(O[C@H]2/C=C/C=C/C=C/C=C/C=C/C=C/C=C/[C@H](C)[C@@H](O)[C@@H](C)[C@H](C)OC(=O)C[C@H](O)C[C@H](O)CC[C@@H](O)[C@H](O)C[C@H](O)C[C@]3(O)C[C@H](O)[C@@H](C(=O)O)[C@H](C2)O3)C(O)C(N)C1O (stereo not given in full)
inactive: at 1.2 µM -20% | at 3.7 µM 35%
active: at 11.0 µM 97% | at 33.0 µM 98% | at 100.0 µM 97%

CCOC(=O)CC1(C(=O)OCC)c2[nH]c3ccccc3c2CCN1Cc1ccccc1 (stereo not given)
inactive: at 1.2 µM -3% | at 3.7 µM -15% | at 11.0 µM 8% | at 33.0 µM 3% | at 100.0 µM 35%

C[Si](C)(C)/C=C/CCNC(C#N)c1ccccc1 (stereo not given)
active: at 100.0 µM 92%
inactive: at 1.2 µM -33% | at 3.7 µM -42% | at 11.0 µM 27% | at 33.0 µM 23%

Cc1cc2c(cc1C)[n+]([O-])c(-c1nc3ccccc3s1)c(N)[n+]2[O-]
active: at 100.0 µM 91%
inactive: at 1.2 µM 4% | at 3.7 µM 20% | at 11.0 µM 36% | at 33.0 µM 63%

CCN(CC)CCNc1ccc2ncn3c4cc(OC)c(OC)c(=O)c4c(O)c1c23
inactive: at 1.2 µM -4% | at 3.7 µM -1% | at 11.0 µM 5% | at 33.0 µM -7% | at 100.0 µM 1%
